Test [1] in a line: NCI Yeast Anticancer Drug Screen. Data for the rad50 strain (AID 155).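 Further: 0% = growth of vehicle-only cultures of the same strain.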 Conditions: S. cerevisiae rad50 strain growth inhibition; at 50.0 µM; hits give high values. Summed up: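 Growth of the mutant yeast was measured after compound exposure and referenced to vehicle-treated cultures.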
The nature of test [2]: NCI Yeast Anticancer Drug Screen. Data for the mec2-1 strain (AID 157). As to conditions: S. cerevisiae mec2-1 strain, at 50.0 µM, hits give high values. The gist of the method: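 Vehicle-treated cultures served as reference for growth inhibition of compound-exposed mec2-1 yeast.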
A short description of test [3]: NCI Yeast Anticancer Drug Screen. Data for the sgs1 mgt1 strain (AID 161).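 Further: 0% = growth of cultures given vehicle only.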 Conditions: S. cerevisiae sgs1 mgt1 strain, at 50.0 µM, hits give high values. Summed up: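 Inhibition of yeast growth, normalised to vehicle-treated controls, is reported for a strain bearing genetic alterations in DNA damage repair.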
Test [4] is described as follows: NCI Yeast Anticancer Drug Screen. Data for the cln2 rad14 strain (AID 165).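 Further: 0% = growth equal to vehicle treated cultures.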 As to conditions: S. cerevisiae cln2 rad14 strain, at 50.0 µM, hits give high values. The gist of the method:
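Each compound was tested on cln2 rad14 yeast. Inhibition of growth was calculated against vehicle-exposed controls.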

The nature of test [5]: NCI Yeast Anticancer Drug Screen. Data for the bub3 strain (AID 167). As to conditions: S. cerevisiae bub3 mutant strain, at 50.0 µM, hits give high values. Summed up:
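Whole-cell yeast assay. The mutant strain was incubated with compounds, and growth inhibition was determined by comparison with vehicle-treated cells.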

The nature of test [6]: NCI Yeast Anticancer Drug Screen. Data for the mlh1 rad18 strain (AID 175). As to conditions: S. cerevisiae mlh1 rad18 strain growth inhibition; at 50.0 µM; hits give high values. The gist of the method:
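Vehicle-treated cultures served as the reference for growth inhibition in a yeast strain carrying DNA damage repair alterations exposed to each compound.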

The panel holds about 79,000 compounds, 15% with a hit somewhere; the sample as a whole holds those more often. A number with no mark means an inactive call. Calls of active or inactive are those of the source. No stated cut-off is given here; in the data, active means growth inhibition above about 70%; inactive means the rest.

`CC(=O)c1ccc(C(=O)c2cccnc2)cc1`: the growth inhibition in test [1] was -17%; in test [2], -9.2%; in test [3], -0.4%; in test [4] it was -49.3%; in test [5], -14.7%; in test [6], 7.4%.
As to `O=C1CCCCCCCC(=O)Nc2ccc3nc4ccccc4c(c3c2)SCCCCCCCCCSc2c3ccccc3nc3ccc(cc23)N1`, the growth inhibition in test [1] was 27.7%; in test [2] it was -13.2%; in test [3], -6.75%; in test [4], -13.2%; in test [5] it was -6.5%; in test [6], 4.2%.
With `O=C(O)/C=C(/CC(=O)O)c1ccc(O)cc1`, the growth inhibition in test [1] was -14.9%; in test [2] it was -21.7%; in test [3] it was -9.9%; in test [4], -4.55%; in test [5], -18.6%; in test [6], -14.3%.
For the compound `CCc1c(C)[nH]c(C2=NCCC2)c1C`, the growth inhibition was -10.6% in test [1]; -9.6% in test [2]; -17.8% in test [3]; -1.6% in test [4]; -13.4% in test [5]; -25.1% in test [6].
As to `CCOC(=O)c1cc2c(cn1)[nH]c1cccc(N)c12`, the growth inhibition in test [1] was -10.3%; in test [2], -39.5%; in test [3] it was 7.05%; in test [4], 5.85%; in test [5], -3.5%; in test [6], -9.55%.
Regarding `CC1CC12OC(=O)N(c1cc(Cl)cc(Cl)c1)C2=O` (stereo unspecified), the growth inhibition in test [1] was 1.7%; in test [2], 8.9%; in test [3], 14.3%; in test [4], 35.1%; in test [5], -2.05%; in test [6] it was 16.6%.
With `ClCC#CCCl`, the growth inhibition is 19.4% in test [1]; -10.9% in test [2]; 16.9% in test [3]; 4.3% in test [4]; -7.4% in test [5]; 5.1% in test [6].
Turning to `CCOCC(OCC)OCC`, the growth inhibition in test [1] is -4.1%; in test [2], 0.45%; in test [3] it was -2.55%; in test [4], 22.9%; in test [5], -5.45%; in test [6] it was 6.7%.
On to `CC1CCCC(=O)CC1` (stereo unspecified), for which the growth inhibition in test [1] was 7.35%; in test [2], 9.85%; in test [3], -2.85%; in test [4], 16.3%; in test [5] it was -0.45%; in test [6], 6.5%.
Take `CCCCNCC(=O)O[C@]1(CC)C(=O)OCc2c1cc1n(c2=O)Cc2cc3ccccc3nc2-1`: the growth inhibition is 78% (active) in test [1]; 66.8% in test [2]; 49.5% in test [3]; 28.8% in test [4]; 40.2% in test [5]; 62.2% in test [6].
Regarding `Clc1ccc(/C=N/c2ccccn2)cc1`, the growth inhibition is -37.2% in test [1]; -51.4% in test [2]; -22.8% in test [3]; 19.9% in test [4]; -54.1% in test [5]; -31.1% in test [6].
With `CC(C)COS(=O)(=O)O`, the growth inhibition in test [1] is 19.2%; in test [2], 6.65%; in test [3], 20%; in test [4] it was 24.9%; in test [5], 15.2%; in test [6], 27.1%.
On to `C#CCOC(=O)c1ccc(C(=O)OCC#C)cc1`, for which the growth inhibition in test [1] is 11.9%; in test [2], -17.3%; in test [3] it was -9.3%; in test [4] it was 8.35%; in test [5] it was 3.15%; in test [6], -20.7%.
Consider `COc1cccc(OC)c1OCC1CO1` (stereo unspecified), for which the growth inhibition in test [1] was 6.95%; in test [2] it was 9.8%; in test [3], 0.2%; in test [4], -14.4%; in test [5] it was 2.3%; in test [6], 9.95%.
On to `Cc1[nH]c2ccccc2c1C1Cc2ccccc2N1C(=O)/C=C/C=C/c1ccccc1` (stereo unspecified), for which the growth inhibition in test [1] is 10.4%; in test [2], 24.7%; in test [3], -39.4%; in test [4] it was 38.5%; in test [5], 2.2%; in test [6], 15.2%.
Turning to `COC1CC(NC(C)=O)C(OC(=O)c2ccccc2)C(CBr)O1` (stereo unspecified), the growth inhibition is 17.6% in test [1]; 1.4% in test [2]; 2.45% in test [3]; 15.2% in test [4]; -1.8% in test [5]; 19.6% in test [6].
As for `Cc1ncc(CN2CSC(CCO)C2C)c(N)n1` (stereo unspecified), the growth inhibition in test [1] was 32.6%; in test [2], 8.4%; in test [3] it was 27.2%; in test [4], 16.8%; in test [5], 17.4%; in test [6], 43.1%.
Consider `CCCC1SC(=S)N(c2ccc(Cl)cc2)C1=O` (stereo unspecified), for which the growth inhibition is 17.9% in test [1]; 22.1% in test [2]; 26.5% in test [3]; 9.2% in test [4]; -1.55% in test [5]; 9.9% in test [6].
As to `CCCCC(=O)OC[n+]1ccc2c(C)c3[nH]c4ccc(OC)cc4c3c(C)c2c1`, the growth inhibition was 87.9% (active) in test [1]; 91.8% (active) in test [2]; 90.2% (active) in test [3]; 89.1% (active) in test [4]; 87.1% (active) in test [5]; 91.8% (active) in test [6].
With `O=C(CCCc1ccc([N+](=O)[O-])cc1)c1ccccc1`, the growth inhibition in test [1] was -5.85%; in test [2], -5.55%; in test [3], 1.2%; in test [4], -28.4%; in test [5] it was 3.5%; in test [6] it was -4.65%.
For the compound `O=C1C=CC(=O)C1`, the growth inhibition is 16% in test [1]; -7.95% in test [2]; 3.15% in test [3]; -0.3% in test [4]; 5.65% in test [5]; -3.75% in test [6].

For the origin of these results see PubChem BioAssay (NCI).
